High-throughput results: PubChem, National Center for Advancing Translational Sciences (NCATS)
HCV inhibitor: blocks hepatitis C virus. Potency, µM (titrated, usually from 41.8 µM), inactives show at the highest dose activity change, negative = inhibition, usual class: inhibitors. Huh7.5.1 HCVcc-Cre infection, luciferase reporter, 44 h. actives 3.4% (n = 340,000); note: potency is the fitted concentration of half-maximal effect; % is set by controls: 0 for no effect and ±100 for the full control effect
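HCVcc-Cre virus at an moi near 0.5 was added right after compound to cells cultured 4 h from seeding (1,000 cells/well). Luciferase activity was determined 44 h later, 15 min after substrate addition at RT.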
Cycloheximide cs: counter-screen for Shiga toxin inhibitors: cycloheximide protein synthesis inhibition; cell reporter, cycloheximide protein synthesis inhibition counterscreen; max response, %; actives 12% (n = 300,000); in the data active = max response mostly above about 13%, no sharp cut-off; inactive = mostly below about 14%; note: read at 38.3 µM for the half of the compounds with a filed dose; 0% is about no effect
Shiga toxin inh: Shiga toxin inhibition; inhibition, % at 38.7 µM; AID 2315; actives 9.2% (n = 290,000); Vero cells, Shiga toxin protein synthesis inhibition reporter; in the data active = inhibition mostly above about 28%, no sharp cut-off; inactive = mostly below about 43%; note: 0% is about no effect
Pf growth 48h: inhibits P. falciparum growth in the first generation, 48 h | P. falciparum luciferase growth in erythrocytes, 48 h | Potency, µM (titrated, usually from 28.7 µM), inactives show top-dose activity change, negative = inhibition, hits mostly inhibitors | actives 5.9% (n = 310,000) | AID 504832; note: potency is the fitted concentration of half-maximal effect; % is set by controls: 0 for no effect and ±100 for the full control effect
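Growth was read as firefly luciferase luminescence after a 48 h, 37 C, 5% CO2 exposure of compounds to reporter-bearing P. falciparum cultures (0.1% parasitemia, 2% hematocrit final) in Albumax-supplemented RPMI 1640.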
Pf growth 96h: inhibits malaria parasite growth, 96 h; P. falciparum luciferase reporter growth, 96 h; AID 504834; actives 6.9% (n = 320,000); Potency, µM (series often up to 28.7 µM), inactives show top-dose activity change, negative = inhibition, hits mostly inhibitors; note: potency is the fitted concentration of half-maximal effect; % is set by controls: 0 for no effect and ±100 for the full control effect
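P. falciparum expressing integrated firefly luciferase, in erythrocytes at 2% hematocrit, 0.05% parasitemia, incubated with compounds 96 h at 37 C, 5% CO2. Growth inhibition read as loss of luminescence; two-generation exposure targets delayed-death apicoplast inhibitors.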
HCMV inh: human cytomegalovirus inhibition; HFF cells, HCMV-luciferase reporter, 72 h; stronger effect = lower value; activity change, negative = inhibition, % at 57.5 µM; actives 4.5% (n = 410,000); AID 1259415; in the data active = activity change below about -60%; inconclusive = no clear call, values can overlap the other calls; inactive = above about -39%; note: % is set by controls: 0 for no effect and ±100 for the full control effect
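Luciferase read-out from HCMV-luciferase-infected HFFs (MOI 1 PFU/cell) 72 h post infection at 37C; compounds added after 16 h cell attachment; activity normalized between buffer-only basal and Salinomycin (10uM) inhibitor controls.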
Active calls of the source: *; i = inactive; ? = inconclusive; · = no result given; + = active, no number; [ ] = another dose, or the depositor's remark. Only some compounds are listed: those with a hit (about 21% of all), similar ones and a draw of the others. Unless noted, calls come from the whole dose curve; as a rule, active = well fitted inhibition curve with a large enough effect; inconclusive = small, poorly fitted or top-dose-only effect, or another doubt; inactive = no such curve, though single readings can be large or run the other way.

SMILES | HCV inhibitor | Cycloheximide cs | Shiga toxin inh | Pf growth 48h | Pf growth 96h | HCMV inh
O=C(Oc1ccccc1)c1cccc2cccc(C(=O)Oc3ccccc3)c12 | ? | -2 | 12 | ? | 10µM* | -10
C[C@@H](C(=O)NCCc1ccccc1F)N1C(=O)N2CCc3c([nH]c4ccccc34)[C@@]2(C)C1=O | 6.3µM* | 23* | 30* | -30% | ? | 5
Fc1ccc(CN2CCN(c3ncnc4scc(-c5ccccc5)c34)CC2)cc1 | ? | -3 | -4 | ? | 10µM* | -74*
Cc1cccc(C)c1NC(=O)C(=O)NCCc1c[nH]c2ccccc12 | ? | -2 | -6 | 5.2µM* | ? | -13
CC(=O)NC(Cc1c[nH]c2ccccc12)C(=O)Nc1ccc2c(c1)OCO2 (stereo not drawn) | -2% | 9 | 38* | -2% | -17% | 67
CN(C)C(=O)N(CCCN1CCOCC1)Cc1cccc2ccccc12 | -10% | -1 | -13 | -10% | -6% | 49
Cc1cc(NC(=O)CCNS(=O)(=O)c2ccc3c(c2)CCCC(=O)N3)ccc1Br | · | · | · | · | · | -29
O=C(CSc1ncccn1)NCc1ccc2c(c1)OCO2 | 15% | 31 | 25* | 34% | ? | 58
COc1cc(C(=O)Nc2ccc(C(F)(F)F)cc2)ccc1OCC(=O)N1CCOCC1 | -16% | · | · | 31% | 27% | -5
COc1ccc(C(=O)Nc2ccc3nc(N4CCN(C)CC4)cc(C)c3c2)c(OC)c1 | ? | -3 | -4 | 7.4µM* | 30% | -38
CN(c1ccc(OCC(=O)OCC(=O)Nc2ccc(OC(F)F)cc2)cc1)S(=O)(=O)c1cccs1 | 14% | · | · | · | · | 0
COc1ccc(OC)c(Nc2nc(-c3c(C)nc4ncccn34)cs2)c1 | ? | 2 | 1 | 4%[0.00184 µM] | 41% | ?
Cn1cccc1/C=C1\SC(=Nc2ccc(O)cc2)NC1=O | ? | 44* | 37* | ? | ? | -77*
O=C(COC(=O)CCN1C(=O)C2CC=CCC2C1=O)Nc1ccc(Cl)cc1F (stereo not drawn) | 1% | · | · | -10% | -24% | -29
COCC(=O)Nc1nc(-c2ccccc2)ns1 | 4% | 35* | 41 | 110% | · | 61
Cc1ccc(S(=O)(=O)N2CCCCC2C)cc1[N+](=O)[O-] (stereo not drawn) | 8% | 2 | -5 | -1% | -32% | -22
Cc1cc(C(=O)C(=O)Nc2nnc(C(C)C)s2)c(C)n1-c1ccccc1 | · | · | · | · | · | -87*
O=C(COC(=O)c1ccccc1)NCC1CCCO1 (stereo not drawn) | 7% | 24* | 46* | 25% | · | -25
CCCN1C2=NCCCN2c2ccccc21 | -4% | -2 | -7 | -19% | ? | -39
Cc1cc2oc(=O)cc(-c3ccccc3)c2c(C)c1-c1ccoc1 | · | 2 | i | · | · | ·
CCOC(=O)CSc1nc2sc3c(c2c(=O)n1-c1ccc(C)cc1)CCN(C)C3 | ? | 1 | -11 | 4.7µM* | 2.3µM* | -22
CCn1cc(C(=O)Nc2cccc(C)c2)c(=O)c2ccc(C)nc21 | · | -1 | 27 | 9% | 56% | ·
CC(C)CC(NC(=O)c1ccco1)C(=O)Nc1ccc2c(c1)OCCO2 (stereo not drawn) | 3% | 72* | 84* | · | ? | -5
CC(C)Cn1c(N)c(C(=O)COC(=O)c2ccc([N+](=O)[O-])o2)c(=O)n(C)c1=O | ? | 10 | -4 | -23% | -25% | 25
CCCNC(=O)C1(C)CCCN(Cc2ccccc2Cl)C1 (stereo not drawn) | · | · | · | · | · | -77*
SMILES | HCV inhibitor | Cycloheximide cs | Shiga toxin inh | Pf growth 48h | Pf growth 96h | HCMV inh
COC(=O)C1=C(c2ccccc2OCc2ccccc2)C[C@@H]2CC[C@H]1N2C(=O)NCc1ccc(Cl)cc1 | 11µM* | · | · | 9.3µM* | ? | -13
CC(C)CCNC(=O)CCn1c(=O)c2cccn2c2cccnc21 | · | · | · | · | · | -60*
O=C(O)C1Cc2ccccc2CN1C(=O)c1ccco1 (stereo not drawn) | 1% | 12* | · | -9% | 1% | 17
CCN(CC(=O)Nc1ccc2c(c1)OCCO2)C(=O)c1cccc(OCC(C)C)c1 | -15% | 16* | 32 | 16% | ? | 67
FC(F)(F)c1nc2ccccc2nc1N/N=C\c1ccccc1 | 7% | 19* | 94* | 10% | 16% | 42
COc1ccc(-c2noc(CSc3ccccc3)n2)cc1OC | ? | 39* | 67* | 49% | 33% | 61
Fc1ccc(-c2nc(Nc3cccc(C(F)(F)F)c3)nc3c2COc2ccccc2-3)cc1 | · | · | · | · | · | -7
CN(Cc1nccs1)C(=O)c1cc(COc2cccc3cnccc23)on1 | 6.3µM* | 5 | -6 | -2% | ? | -75*
CCN(CCn1cccn1)Cc1nc(Cc2cccc(F)c2)no1 | 0% | 9 | 7 | 0% | ? | 12
O=C(Nc1ccccc1)c1cccc(S(=O)(=O)NC2CCCC2)c1 | -20% | 2 | 11 | 13% | 12µM* | -8
Cc1cc(C(=O)Nc2cccnc2)cs1 | 13% | 12* | 15 | 62% | 14% | 5
C[N+]1(CC#CC(O)(c2ccccc2)c2ccccc2)CCCC1 | 22% | 0 | -4 | ? | 5.2µM* | -8
Cc1nc2nc(SCc3ccc(F)cc3Cl)nn2c(C)c1Cc1ccccc1 | · | · | · | · | · | -7
c1cncc(-c2noc(-c3cccc4ccccc34)n2)c1 | ? | 45* | 89* | 80% | · | 211
COc1cc(/C=N/OCC(=O)Nc2cc(C)cc(C)c2)ccc1OCc1ccc(Cl)cc1 | ? | 92* | 107* | 172% | -36% | 80
Cc1ccc(CCNC(=O)c2cn(C)c3ccc(S(=O)(=O)N(C)C4CCCCC4)cc3c2=O)cc1 | · | · | · | · | · | -7
CCCOc1cccc(NC(=O)c2cc(C)oc2C)c1 | 10µM* | -4 | 39 | -28% | ? | ?
CCOC(=O)c1c(NC(=O)CN2CCCc3ccccc32)sc(C)c1C | 3.2µM* | 34* | 38 | ? | ? | -36
Cc1ccc(Sc2c(C)nn(C(C)(C)C)c2OC(=O)C(C)(C)C)cc1 | · | · | · | · | · | 4
CCOc1cc(CNCCc2ccccc2F)ccc1OC | -5% | -2 | -4 | -25% | ? | ?
Cc1ccc(N2C(=O)CC(c3c[nH]c4ccccc34)C2=O)cc1 (stereo not drawn) | 4% | 15 | 20 | 3% | ? | 48
Cc1ccccc1CN1C[C@@H]2C[C@@H](c3cn[nH]c3-c3ccccc3)N3CCC[C@@]23C1=O | 13µM* | -1 | -4 | 1.7µM* | ? | -66*
